Calls of active or inactive are those of the source.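 How the source made its calls, unless noted: active means visual image review flags a hit and inhibition of aggregation exceeds 20%; inconclusive means visual hit but inhibition at or below 20%; inactive means no hit on visual image review.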
How the values were obtained:
[1] = inhibitors of TNFa-induced NFkB p65 translocation, primary screen, imaging, HUVEC, MLSMR starter and 10KST1 sets (AID 438;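 active means inhibition above 20% together with a positive visual image hit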;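 further: compound added about 3h40 before a 20 min TNFalpha stimulation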;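 on inhibition: signal is the nuclear over cytoplasmic p65 intensity ratio per well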); conditions: HUVEC TNFa-induced p65 nuclear translocation; cell count: measured here: nuclei count (cytotoxicity indicator), at 2.08 µM; inhibition: at 2 µM, stronger effect = higher value, 0% TNFa-plus-vehicle, 100% no-TNFa wells
[2] = reduction of polyQ htt aggregates in cells – imaging, exon1htt(103Q)mCFP cells, high-content imaging, primary screen (AID 483); conditions: exon1htt(103Q)mCFP cell line, aggregate imaging, at 2 µM; inhibition of aggregation: stronger effect = higher value; nuclei count: measured here: cell count, toxicity;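 further: compound exposure lasted 3 days before fixation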;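 on nuclei count: percent of the per-plate median nuclei count of sample wells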
[3] = endothelial E-selectin expression blockers – imaging, HUVEC, immunofluorescence, MLSMR starter and 10KST1 sets, primary screen (AID 487;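 active means visually confirmed hit in the image check and inhibition above 20%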;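 on inhibition: signal is fraction of cell area covered by stained E-selectin grains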;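 on nuclei count: 100% = median nuclei count of all wells on the same plate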); conditions: HUVEC TNFalpha-induced E-selectin immunofluorescence imaging, at 2 µM; inhibition: stronger effect = higher value; nuclei count: measured here: cell number, toxicity
[4] = target: Voltage-gated potassium channel subunit beta-2 (Rattus norvegicus) (UniProt P62483); experiment: inhibitors of rat Kvbeta2 reductase activity – biochemical, NADPH fluorescence, primary screen (AID 622;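 active means fluorescence slope higher than the sample average by over 3 SD, cut at about -0.22 in these data, passing the limit was not always enough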;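 further: slope of raw intensity against log time taken from 70 to 1610 s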); conditions: recombinant KvBeta, 4-cyanobenzaldehyde reduction, at 10 µM, stronger effect = higher value
Chain of Voltage-gated potassium channel subunit beta-2 (Rattus norvegicus) (P62483 whole entry, looked up): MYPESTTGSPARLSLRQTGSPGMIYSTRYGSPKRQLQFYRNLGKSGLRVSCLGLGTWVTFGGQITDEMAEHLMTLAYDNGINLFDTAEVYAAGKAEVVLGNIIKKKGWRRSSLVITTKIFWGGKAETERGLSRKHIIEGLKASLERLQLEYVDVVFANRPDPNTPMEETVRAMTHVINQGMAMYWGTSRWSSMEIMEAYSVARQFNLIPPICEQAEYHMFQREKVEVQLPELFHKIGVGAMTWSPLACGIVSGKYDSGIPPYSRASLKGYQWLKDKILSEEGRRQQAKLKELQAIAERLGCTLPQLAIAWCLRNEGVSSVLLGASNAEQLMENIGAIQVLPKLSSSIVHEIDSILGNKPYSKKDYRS

[5] = target: Voltage-gated potassium channel subunit beta-2 (Rattus norvegicus) (UniProt P62483); experiment: enhancers of rat Kvbeta2 NADPH turnover – biochemical, NADPH fluorescence, primary screen (AID 623;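 active means NADPH fluorescence slope more negative than the mean of all samples by about 3 SD, 99.7% confidence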;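 further: fluorescence intensity change per second fitted from 20 to 320 s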); conditions: Recombinant KvBeta, NADPH fluorescence decrease slope, 10 min; at 10 µM; stronger effect = lower value
[6] = target: Alpha-2C adrenergic receptor (Homo sapiens) (UniProt P18825); experiment: compounds altering alpha2C-coupled GIRK flux – cell-based, HEK293 alpha2C/GIRK1/2, thallium flux, primary screen (AID 624;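 active means fluorescence slope after compound addition differing from the mean of all screened samples at 99.7% confidence, in either direction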;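 further: slope of fluorescence ratio to pre-addition baseline per second over 15 to 24 s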); conditions: thallium flux BTC fluorescence, at 10 µM, actives lie on both sides
Chain of Alpha-2C adrenergic receptor (Homo sapiens) (P18825 whole entry, looked up): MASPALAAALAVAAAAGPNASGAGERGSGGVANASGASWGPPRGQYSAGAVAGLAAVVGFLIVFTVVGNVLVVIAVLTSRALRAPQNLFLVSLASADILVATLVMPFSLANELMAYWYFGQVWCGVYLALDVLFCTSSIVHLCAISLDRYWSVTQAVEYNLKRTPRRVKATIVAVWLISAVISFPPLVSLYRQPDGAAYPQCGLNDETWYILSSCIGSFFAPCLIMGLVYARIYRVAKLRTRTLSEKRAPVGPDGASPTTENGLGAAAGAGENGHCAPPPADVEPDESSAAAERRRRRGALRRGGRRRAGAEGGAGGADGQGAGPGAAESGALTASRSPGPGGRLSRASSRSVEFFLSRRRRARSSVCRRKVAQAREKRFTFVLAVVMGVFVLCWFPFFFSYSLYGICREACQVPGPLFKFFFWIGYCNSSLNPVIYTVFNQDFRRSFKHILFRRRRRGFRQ

[7] = blockers of RIG-like receptor reporter activation – cell-based, Sendai virus stimulus, luciferase, 10K MLSCN set, TLR/RLR signaling modifier project, primary screen (AID 602276;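 active means inhibition at or above 50% at 10 µM; inactive means inhibition below 50%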;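 further: firefly luciferase from ISG56 promoter only with Renilla not read in this screen; 0% = Sendai virus plus DMSO and 100% = medium plus DMSO without virus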); conditions: HEK293 RL24 IRF3 luciferase reporter, at 10 µM, stronger effect = higher value
[8] = TLR3 IRF3 reporter activation blockers – cell-based, poly I:C stimulus, luciferase, 10K MLSCN set, primary screen (AID 602277;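 active means inhibition of the reporter signal at or above 50%; inactive means inhibition below 50%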); conditions: HEK293-TLR3 RL24 IRF3 luciferase reporter, at 10 µM, stronger effect = higher value

Compound	cell count [1]	inhibition [1]	inhibition of aggregation [2]	nuclei count [2] [%]	inhibition [3]	nuclei count [3] [%]	fluorescence slope [4]	NADPH fluorescence slope [5]	slope [6]	inhibition [7]	inhibition [8]
CC(C)(C)n1nnnc1C(c1ccccc1)N1CCc2ccccc2C1 (stereo not drawn)	481	2.9% (inactive)	16% (inactive)	115	11.4% (inactive)	110	-0.48 (inactive)	-0.000258 (inactive)	0.00496 (inactive)	20.4% (inactive)	30.1% (inactive)
CCOc1ccccc1NC(=O)CC1Nc2cc(C)c(C)cc2NC1=O (stereo not drawn)	374	1.8% (inactive)	23.2% (inactive)	94.4	-48.5% (inactive)	105	-0.265 (inactive)	-1.1e-05 (inactive)	0.00531 (inactive)	14.6% (inactive)	26% (inactive)
CCSc1nnc(NC(=O)c2csc(C)c2)s1	366	4.2% (inactive)	12.8% (inactive)	101	-18.6% (inactive)	104	-0.592 (inactive)	-1.3e-05 (inactive)	0.00352 (inactive)	-36.6% (inactive)	-89.7% (inactive)
CC(=O)c1ccccc1NS(=O)(=O)c1c(C)nn(-c2ccccc2)c1C	580	-2.4% (inactive)	2.3% (inactive)	113	-74.1% (inactive)	92.7	-0.308 (inactive)	-5e-05 (inactive)	0.00448 (inactive)	-4.38% (inactive)	98.9% (active)
CN(C)C(=O)Cn1c(SCC(=O)NC2CCCCC2)nc2ccccc21	685	-3.1% (inactive)	-19.2% (inactive)	112	-68.3% (inactive)	146	-0.41 (inactive)	6.1e-06 (inactive)	0.00698 (inactive)	5.56% (inactive)	31.7% (inactive)
CCOc1cc(/C=N/n2cnnc2)cc(Br)c1O	819	4.2% (inactive)	-15.3% (inactive)	100	-30.9% (inactive)	124	-0.381 (inactive)	-4.4e-06 (inactive)	0.00481 (inactive)	13.1% (inactive)	7.19% (inactive)
CCc1ccc(N2CC34C=CC(O3)C(C(=O)OC)C4C2=O)cc1 (stereo not drawn)	535	4% (inactive)	11.3% (inactive)	85.3	-7.9% (inactive)	101	-0.589 (inactive)	6.6e-06 (inactive)	0.00784 (inactive)	7.96% (inactive)	30.4% (inactive)
CCn1c(SCC(=O)c2ccc(OC)cc2)nnc1C(C)NC(=O)c1ccc(OC)cc1 (stereo not drawn)	449	-1.8% (inactive)	2.6% (inactive)	96.2	-41.9% (inactive)	129	-0.409 (inactive)	2.1e-05 (inactive)	0.00558 (inactive)	-3.91% (inactive)	9.81% (inactive)
CC(C)Cc1nnc(NS(=O)(=O)c2ccc(Cl)cc2)s1	652	5.4% (inactive)	-9.3% (inactive)	112	-21.2% (inactive)	112	-0.541 (inactive)	4.8e-06 (inactive)	0.0081 (inactive)	12.6% (inactive)	27.6% (inactive)
NS(=O)(=O)c1ccc(CCNC(=O)c2cccnc2)cc1	580	-8.3% (inactive)	-11.5% (inactive)	105	-75.4% (inactive)	107	-0.276 (inactive)	-6.8e-05 (inactive)	0.00459 (inactive)	10.9% (inactive)	99.1% (active)
Cc1cc(NC(=O)c2cc3ccccc3o2)cc(C)c1OCC(=O)N1CCOCC1	388	7.3% (inactive)	-7% (inactive)	121	-11.8% (inactive)	115	-0.526 (inactive)	-4.4e-05 (inactive)	0.00621 (inactive)	-1.27% (inactive)	-52% (inactive)
O=C(NC(C(=O)c1ccccc1)N1CCOCC1)c1cccs1 (stereo not drawn)	629	-14.3% (inactive)	19.4% (inactive)	72.3	-2.1% (inactive)	101	-0.311 (inactive)	-5.7e-05 (inactive)	0.00609 (inactive)	-18.2% (inactive)	-23.5% (inactive)
O=C(c1ccc2nc(N3CCCCC3)sc2c1)N1CCN(c2ccccn2)CC1	669	-0.8% (inactive)	-24.8% (inactive)	99.9	5% (inactive)	118	-0.589 (inactive)	5.6e-06 (inactive)	0.00632 (inactive)	-4.41% (inactive)	3.71% (inactive)
COc1cc2c(cc1OC)C(C)N(C(=O)Cn1ncc3c1-c1ccccc1OC3)CC2 (stereo not drawn)	697	-4.8% (inactive)	-21.5% (inactive)	114	-39.6% (inactive)	117	-0.587 (inactive)	-3.4e-05 (inactive)	0.008 (inactive)	7.96% (inactive)	17.3% (inactive)
CC(C)CC(OC(=O)c1cccs1)C(=O)NCc1ccco1 (stereo not drawn)	364	19.1% (inactive)	-9% (inactive)	91.6	2.7% (inactive)	106	-0.425 (inactive)	-2.5e-05 (inactive)	0.00495 (inactive)	6.99% (inactive)	11.5% (inactive)
Cc1cccc(-c2cc3nc(C)cc(NCCCN(C)C)n3n2)c1	399	-0.5% (inactive)	-9.4% (inactive)	114	-44.2% (inactive)	98.7	-0.56 (inactive)	-7.5e-05 (inactive)	0.00413 (inactive)	21% (inactive)	9.1% (inactive)
O=C1CCCC(O)=C1C=Nc1ccc2c(c1)oc1ccccc12	403	1.7% (inactive)	-0.4% (inactive)	95.2	24.8% (inactive)	106	-0.09 (active)	1.4e-05 (inactive)	0.00678 (inactive)	-23% (inactive)	-100% (inactive)
COc1ccc(N2C(=O)CC(N3CCN(c4ccccc4F)CC3)C2=O)cc1 (stereo not drawn)	698	-8.7% (inactive)	-1.9% (inactive)	108	32.2% (inactive)	84.3	-0.538 (inactive)	-2.3e-05 (inactive)	0.00511 (inactive)	6.58% (inactive)	10.1% (inactive)
Nc1nnc(SCc2cc3c(cc2Cl)OCO3)s1	379	7.6% (inactive)	-3.1% (inactive)	110	-30.6% (inactive)	111	-0.477 (inactive)	-6.6e-05 (inactive)	0.00689 (inactive)	0.13% (inactive)	9.87% (inactive)
CC1=C(C(=O)Nc2cccnc2)C(c2ccc(C(C)C)cc2)n2ncnc2N1 (stereo not drawn)	712	-12.8% (inactive)	-16.2% (inactive)	118	-56% (inactive)	120	-0.4 (inactive)	5.8e-05 (inactive)	0.00428 (inactive)	1.35% (inactive)	20% (inactive)
Cc1ccc2c(c1)NC(=O)C(CC(=O)NCCN(CC(C)C)CC(C)C)O2 (stereo not drawn)	659	4.4% (inactive)	7.8% (inactive)	102	-11% (inactive)	125	-0.584 (inactive)	6e-06 (inactive)	0.00608 (inactive)	-16.7% (inactive)	-6.31% (inactive)
CC1(C)CNC(=O)CC(C)(C)N1O	379	4% (inactive)	7.9% (inactive)	89.4	-66.8% (inactive)	110	-0.497 (inactive)	-6.2e-06 (inactive)	0.00315 (inactive)	-4.83% (inactive)	19.7% (inactive)
COC(=O)CNc1nc(C2CC2)nc2c1nnn2Cc1ccccc1Cl	459	8.3% (inactive)	-0.3% (inactive)	83.5	16.5% (inactive)	97.5	-0.479 (inactive)	-0.000128 (inactive)	0.00514 (inactive)	18.2% (inactive)	17.8% (inactive)
N#Cc1c(-c2ccccc2)nc(N2CCCCCC2)[nH]c1=O	379	-6.1% (inactive)	1.9% (inactive)	102	-43.6% (inactive)	116	-0.41 (inactive)	-1.5e-05 (inactive)	0.0048 (inactive)	6.52% (inactive)	14.7% (inactive)
CC(C)n1nc(C(=O)Nc2nc3ccc(S(C)(=O)=O)cc3s2)c2ccccc2c1=O	452	-6.8% (inactive)	-5.5% (inactive)	35.2	-52.1% (inactive)	117	-0.265 (inactive)	-2.5e-05 (inactive)	0.00538 (inactive)	18.5% (inactive)	29.9% (inactive)
O=C(Nc1nnc(COc2ccc(F)cc2)s1)c1cccs1	585	7.2% (inactive)	3.9% (inactive)	126	-42.4% (inactive)	104	-0.52 (inactive)	-2.5e-05 (inactive)	0.0053 (inactive)	12.6% (inactive)	6.8% (inactive)
COC(=O)[C@H](C)NC(=O)Nc1cccc(C(F)(F)F)c1	483	-2.7% (inactive)	29.8% (inactive)	85.5	-98.7% (inactive)	109	-0.537 (inactive)	2.9e-05 (inactive)	0.00446 (inactive)	-11.9% (inactive)	-5.94% (inactive)
N#Cc1c(/N=C/c2cccs2)sc2c1CCCCC2	636	-14.8% (inactive)	-34.1% (inactive)	127	-14.2% (inactive)	127	-0.598 (inactive)	-2.1e-05 (inactive)	0.0029 (inactive)	30.4% (inactive)	-5.24% (inactive)

Source: PubChem BioAssay
